Screening results as filed in PubChem.
tim10-1 inh = growth inhibitors of tim10-1 mutant yeast, primary screen, luminescence, uHTS; S. cerevisiae tim10-1 ts strain growth, BacTiter-Glo, 24 h; inhibition, % at 20 µM; hit rate 2.2% among 330,000;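 active = inhibition of at least 40%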;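 note: mutant grown at 25 °C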
tim23-1 inh = growth inhibitors of tim23-1 mutant yeast, primary screen, luminescence, uHTS; S. cerevisiae tim23-1 growth, BacTiter-Glo luminescence, 24 h; inhibition, % at 20 µM; hit rate 1.3% among 330,000; AID 463212, 2010;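 active = growth inhibition of the mutant yeast at or above 50%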;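 note: temperature-sensitive mutant grown at 25 °C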
Rce1 inhib = yeast Rce1p protease inhibitors, primary screen, biochemical, fluorescence, cell-free homogeneous; AID 2563, 2010; CAAX prenyl protease 2 (Saccharomyces cerevisiae (strain ATCC 204508 / S288c)), Q03530; calls only; yeast membranes, quenched prenylated peptide cleavage fluorescence; hit rate 0.27% among 290,000;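 active = fall in fluorescence gain of 50% or more versus controls, with final raw signal at or below 3038400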
Target sequence (Q03530 whole entry, looked up): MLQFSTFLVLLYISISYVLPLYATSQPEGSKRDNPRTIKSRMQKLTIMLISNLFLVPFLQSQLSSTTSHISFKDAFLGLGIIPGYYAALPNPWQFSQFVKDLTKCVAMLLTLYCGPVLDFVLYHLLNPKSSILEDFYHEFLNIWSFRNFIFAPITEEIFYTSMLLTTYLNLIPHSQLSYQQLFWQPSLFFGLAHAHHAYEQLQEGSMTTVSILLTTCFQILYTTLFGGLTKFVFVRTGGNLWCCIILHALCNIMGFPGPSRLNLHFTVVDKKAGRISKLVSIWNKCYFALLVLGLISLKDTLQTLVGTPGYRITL
TIM10 inh = growth inhibitors of isogenic TIM10 control yeast, primary screen, counter-screen for tim10-1 yeast inhibitor project, luminescence, uHTS; S. cerevisiae TIM10 strain growth, BacTiter-Glo luminescence, 24 h; inhibition, % at 10 µM; hit rate 1.4% among 330,000; AID 463195, 2010;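 active = inhibition of 40% or more at the single tested concentration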;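 note: wild-type TIM10 isogenic control strain grown at permissive 25 °C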
PfHsp90 set2 = growth inhibition of PfHsp90-expressing yeast, primary screen, antimalarial PfHsp90 inhibitor project, S. cerevisiae, BacTiter-Glo luminescence, single point, set 2; inhibition, % at 9.4 µM; hit rate 0.32% among 310,000; BacTiter-Glo ATP, 48 h; yeast lacking PDR1 and PDR3 efflux regulators;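 active = every replicate shows inhibition above about 80%, whatever the replicate mean, limit read from the data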
TIM10 conf = growth inhibitors of wild-type TIM10 yeast, confirmation, counter-screen for tim10-1 synthetic lethality project, single concentration, luminescence, S. cerevisiae; shares compounds with TIM10 inh; S. cerevisiae tim10 strain growth, BacTiter-Glo luminescence, 24 h; inhibition, % at 10 µM; hit rate 63% among 4,600; AID 463215, 2010;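 active = inhibition of yeast growth at or above a set limit in either of two replicates at 10 µM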; note: this counterscreen used the strain with wild-type TIM10
A number is an active result; . = inactive; / = no result given. The list is not random: actives were taken first. Their share in the collection is about 3.7%.

SMILES | tim10-1 inh | tim23-1 inh | Rce1 inhib | TIM10 inh | PfHsp90 set2 | TIM10 conf
O=C(Nc1ccc(F)cc1F)c1cc(=O)n(-c2ccccc2)c(=O)[nH]1 | . | . | . | . | / | /
COc1cccc(NC(=O)c2cccc(C(=O)Nc3cccc(OC)c3)c2)c1 | . | . | . | . | . | /
C=CCn1c(=O)/c(=C/c2ccc(F)cc2)s/c1=C(\C#N)c1nnc2n1CCCCC2 | . | . | . | 44 | . | 40
CCCN(CCC)Cc1c(C(=O)N/N=C/c2c[nH]c3ccccc23)nnn1-c1nonc1N | . | . | . | . | . | /
C=CCN=c1scc(-c2ccccc2)n1/N=C/c1ccccn1 | . | . | . | 48 | . | 43
O=C(Nc1ccccc1)c1oc2ccccc2c1NC(=O)C1CC1 | . | . | . | . | . | /
COc1ccc(C2C(C#N)=C3NC(=O)c4c(sc5c4CCCCC5)N3C3=C2C(=O)CC(C)(C)C3)cc1 (stereo not given) | . | . | . | 43 | / | .
COC(=O)c1ccc(COc2ccc(/C=C(\C#N)c3nc4ccccc4[nH]3)cc2OC)o1 | . | . | . | 54 | . | 33
C/C(=N\N1CCN(c2ccc(Cl)cc2)CC1)c1cccc([N+](=O)[O-])c1 | . | . | . | . | . | /
COc1cccc(OC)c1OCCCSc1nc(C)cc(=O)[nH]1 | . | . | . | . | / | /
O=C(N1CCOCC1)N(CCN1CCOCC1)Cc1cccc2ccccc12 | . | . | . | . | . | /
Cc1nn(-c2ccccc2)c(N)c1C1(O)C(=O)Nc2ccccc21 (stereo not given) | . | . | / | . | . | /
O=C(Nc1ccc(NC(=O)C2CCCCC2)nc1)c1cccs1 | . | . | . | 47 | . | .
O=S(=O)(c1cccc(NC(=S)N2CCN(c3ccccc3F)CC2)c1)C(F)F | . | . | / | 47 | . | 36
CCSc1nc2c(c(=O)n(C)c(=O)n2C)n1Cc1ccc(Cl)cc1 | . | . | . | . | . | /
CC[C@@H]1C(c2cccc(Cl)c2)=NN(c2ccc(Br)cc2)[C@H]1C(=O)N1CCOC1=O | . | . | / | . | . | /
O=Cc1cc(N=Nc2ccccc2Cl)ccc1O | . | . | . | 62 | . | 76
CC(C)COc1cc(=O)[nH]c(SCC(C)C)n1 | . | . | . | 45 | . | 39
COc1ccc(CC(=O)NCC2CCCN(Cc3ccc(OC(F)(F)F)cc3)C2)cc1 (stereo not given) | . | . | . | 98 | . | .
CCCCc1ccc(-n2c(Cc3cccs3)n[nH]c2=S)cc1 | . | . | . | 52 | . | 36
COc1ccc([C@H]2CC(=O)C=C(c3ccc(Oc4ccccc4)cc3)C2)cc1OC | . | . | / | . | / | /
COc1ccc(-c2nc(SC)n(C(=O)c3ccco3)n2)cc1 | . | . | . | 42 | . | .
Brc1ccc(CSc2nnc(-c3cnccn3)n2Cc2ccco2)cc1 | . | . | . | 45 | . | .
Fc1ccc(CSc2nnc(-c3cnccn3)n2Cc2ccco2)cc1 | . | . | . | 41 | / | .
COc1ccc(CNc2cc(C)nc3ccc(OC)cc23)cc1 | . | . | . | . | . | /
SMILES | tim10-1 inh | tim23-1 inh | Rce1 inhib | TIM10 inh | PfHsp90 set2 | TIM10 conf
O=C(COc1cccc(NC(=O)c2cccc([N+](=O)[O-])c2)c1)c1ccc(Br)cc1 | . | . | . | 42 | . | 31
O=c1c(Sc2ccccc2)c(C(F)(F)F)[nH]n1-c1ccccc1 | . | . | . | . | . | /
CC(=O)CCC(=O)N1CCCC(N2CCN(c3cccc(Cl)c3)CC2)C1 (stereo not given) | . | . | . | . | . | /
CC(C)(C)C(=O)NC(=S)Nc1cc(C(F)(F)F)ccc1N1CCOCC1 | . | . | . | 48 | . | .
Cc1cc(C)c2c(=O)[nH]c(SCc3ccccc3)nc2n1 | . | . | . | . | . | /
COc1ccc(N2C(=O)CSC2c2ccc3c(c2)OCO3)c(OC)c1 (stereo not given) | . | . | . | 41 | . | .
CS(=O)(=O)c1nc(-c2ccccc2)cc(C(F)(F)F)n1 | . | . | . | 45 | . | .
CCn1c(=O)c([N+](=O)[O-])c(Cl)c2ccccc21 | . | . | . | 78 | / | 79
